The source of these data is PubChem BioAssay (NCI).

Test systems include DU-145 prostate; K-562 leukemia; MALME-3M melanoma; MDA-MB-231 breast; RXF 393 renal; SF-268 CNS; SF-295 CNS; SF-539 CNS; UACC-257 melanoma; M14 melanoma.
Holding throughout (experiment): NCI-60 one-dose screen, 48 h (100 = growth as untreated, 0 = no growth, -100 = all killed)
Common to all, as to settings: 10 µM unless noted

The panel holds about 83,000 compounds, 20% with a hit somewhere; the sample as a whole holds those more often.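 In brief: 96-well plates, 48 h treatment, single concentration, percent growth endpoint.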 Values without a mark were called inactive. Activity calls are given as the source filed them. The calls were made as follows: active = growth percent below 10; inactive = the rest.

On to `O=c1c2ccccc2nc(COc2ccccc2)n1NS(=O)(=O)c1ccc(Cl)cc1`, for which the growth with DU-145 prostate is 100%; with K-562 leukemia, 47.3%; in the assay with MALME-3M melanoma, 82.1%; in the assay on MDA-MB-231 breast, 67.4%; with RXF 393 renal it was 97%; in the assay with SF-268 CNS, 88.6%. Besides, the growth was 97.2% in the assay on SF-295 CNS, 86.9% with SF-539 CNS, 91.2% with UACC-257 melanoma and 74.2% in the assay on M14 melanoma.

Regarding `COc1cc2oc(-c3cccc(C(=O)N[C@@H](CC(C)C)C(=O)OC(C)(C)C)c3)cc(=O)c2c(OC)c1OC`, the growth is 72.8% in the assay on DU-145 prostate; 36.7% with K-562 leukemia; 96.3% in the assay on MALME-3M melanoma; 72.1% in the assay with MDA-MB-231 breast; 86.2% in the assay with RXF 393 renal; 83.8% in the assay with SF-268 CNS. Besides, the growth is 52.3% with SF-295 CNS, 88.6% in the assay on SF-539 CNS, 112% with UACC-257 melanoma and 93.7% in the assay with M14 melanoma.

In the case of `O=C(NNc1nc2cc(F)ccc2n2cccc12)c1ccncn1`, the growth is 18.6% with DU-145 prostate; 14.6% with K-562 leukemia; 27.6% in the assay on MALME-3M melanoma; 41.1% in the assay with MDA-MB-231 breast; 30.3% in the assay on RXF 393 renal; 19.6% in the assay with SF-268 CNS. In addition, the growth with SF-295 CNS is 12.1%; in the assay on SF-539 CNS it was 4.41% (active); with UACC-257 melanoma it was 5.01% (active); with M14 melanoma, 1.55% (active).

As to `Cc1cc(C(NC(=O)CCCCCNc2cccc3c2C(=O)N(C2CCC(=O)NC2=O)C3=O)c2ccc3c(c2)OC(F)(F)O3)c(O)c2ncccc12` (stereo not given), the growth was 51.9% in the assay on DU-145 prostate; 30.2% in the assay with K-562 leukemia; 84.5% in the assay on MALME-3M melanoma; 55.2% with MDA-MB-231 breast; 86.4% in the assay with RXF 393 renal; 47.8% in the assay on SF-268 CNS. Also, the growth in the assay with SF-295 CNS was 48.2%; in the assay on SF-539 CNS it was 56.3%; in the assay on UACC-257 melanoma, 98.5%; in the assay on M14 melanoma it was 70.2%.

Regarding `C#CC(=O)N(c1ccc(OC)cc1OC)C(C(=O)NCC(=O)OCC)c1cccs1` (stereo not given), the growth in the assay on DU-145 prostate was 33.2%; in the assay with K-562 leukemia, 3.23% (active); with MALME-3M melanoma, -61.8% (active); in the assay with MDA-MB-231 breast, 22.4%; in the assay with RXF 393 renal, 56.5%; in the assay on SF-268 CNS, -23.1% (active). Further, the growth in the assay on SF-295 CNS was -67.9% (active); in the assay on SF-539 CNS, -86% (active); with UACC-257 melanoma it was 86.6%; in the assay with M14 melanoma, 80.9%.

With `N/C(=N\C(N)=N\c1nc2ccccc2s1)c1cccc(F)c1`, the growth in the assay on DU-145 prostate was 104% [5 µM]; in the assay with K-562 leukemia, 89.2% [5 µM]; in the assay on MALME-3M melanoma, 91.5% [5 µM]; with MDA-MB-231 breast it was 78.7% [5 µM]; with RXF 393 renal it was 122% [5 µM]; in the assay with SF-268 CNS it was 99.1% [5 µM]. The growth in the assay with SF-295 CNS was 87.8% [5 µM]; in the assay with SF-539 CNS, 100% [5 µM]; in the assay with UACC-257 melanoma, 104% [5 µM]; in the assay on M14 melanoma, 98.4% [5 µM].

`COc1ccc(-n2c(SCc3n[nH]c(=S)o3)nc3ccc(Cl)cc3c2=O)cc1`: the growth in the assay on DU-145 prostate is 96.3%; in the assay with K-562 leukemia, 99.6%; in the assay on MALME-3M melanoma, 95.3%; in the assay on MDA-MB-231 breast, 94.6%; with RXF 393 renal, 89.5%; in the assay with SF-268 CNS, 92.1%. Besides, the growth with SF-295 CNS is 97.3%; in the assay with SF-539 CNS, 91.5%; in the assay with UACC-257 melanoma it was 102%; in the assay on M14 melanoma, 112%.

In the case of `CN(C)CCCOc1ccc2c(c1)CN(C(=O)c1cc(C(=O)N3Cc4cccc(F)c4C3)ccc1O)C2`, the growth in the assay with DU-145 prostate is 94.9%; in the assay with K-562 leukemia it was 88.8%; in the assay with MALME-3M melanoma, 103%; in the assay with MDA-MB-231 breast, 103%; in the assay on RXF 393 renal, 93.3%; with SF-268 CNS, 100%. Also, the growth was 100% in the assay on SF-295 CNS, 91% in the assay with SF-539 CNS, 108% in the assay on UACC-257 melanoma and 106% with M14 melanoma.

For the compound `Cc1cc(C)c2sc(=O)n(Cc3nnc(SCCC(=O)O)o3)c2n1`, the growth in the assay on DU-145 prostate was 108%; with K-562 leukemia it was 94.2%; in the assay on MALME-3M melanoma, 99.2%; in the assay with MDA-MB-231 breast it was 97.5%; in the assay on RXF 393 renal, 89.2%; in the assay with SF-268 CNS it was 99.2%. Further, the growth in the assay on SF-295 CNS was 101%; in the assay with SF-539 CNS, 98.8%; in the assay with UACC-257 melanoma it was 101%; in the assay on M14 melanoma, 104%.

Turning to `Clc1nc2ccccc2nc1-c1nnc(C2CCCCC2)o1`, the growth in the assay on DU-145 prostate is 91.3%; in the assay on K-562 leukemia it was 80.9%; in the assay on MALME-3M melanoma, 95.2%; in the assay with MDA-MB-231 breast it was 105%; with RXF 393 renal, 87.6%; in the assay with SF-268 CNS it was 101%. In addition, the growth in the assay with SF-295 CNS is 106%; in the assay with SF-539 CNS, 97.7%; in the assay on UACC-257 melanoma, 96.7%; in the assay on M14 melanoma it was 94.3%.

For the compound `CC(=O)c1ccc(Nc2nc(SCC(C)C)nc(-c3ccc(F)cc3)c2C#N)cc1`, the growth in the assay with DU-145 prostate was 113%; with K-562 leukemia, 106%; in the assay on MALME-3M melanoma it was 114%; in the assay on MDA-MB-231 breast it was 106%; in the assay with RXF 393 renal, 118%; in the assay on SF-268 CNS it was 114%. The growth with SF-295 CNS is 118%; in the assay on SF-539 CNS it was 105%; in the assay on UACC-257 melanoma, 106%; in the assay on M14 melanoma, 115%.

With `C[C@@H]1C[C@H]2C(=O)O[C@@H](C)C(NC(=O)[C@H](Cc3cc(F)cc(F)c3)NC(=O)Nc3ccc(Cl)cc3F)C(=O)N3CCC[C@H]3C(=O)N3CCCC[C@H]3C(=O)N[C@@H](CO)C(=O)N2C1` (stereo not given in full), the growth in the assay on DU-145 prostate was 26.2%; with K-562 leukemia it was 23.6%; in the assay on MALME-3M melanoma, 46.3%; in the assay on MDA-MB-231 breast, 35.2%; in the assay with RXF 393 renal it was -10.3% (active); in the assay on SF-268 CNS, 31.7%. Further, the growth in the assay on SF-295 CNS was 20%; in the assay on SF-539 CNS, 36.2%; with UACC-257 melanoma, 15.8%; with M14 melanoma, 20.7%.

Regarding `CC(=O)C1=C(C)NC(NNC(N)=S)=NC1c1ccccc1` (stereo not given), the growth in the assay on DU-145 prostate was 90.9%; with K-562 leukemia, 113%; in the assay on MALME-3M melanoma, 110%; with MDA-MB-231 breast, 77%; with RXF 393 renal, 45.5%; with SF-268 CNS, 84.8%. Moreover, the growth in the assay with SF-295 CNS is 102%; in the assay with SF-539 CNS, 96.7%; in the assay on UACC-257 melanoma, 104%; in the assay with M14 melanoma, 92.9%.
